Experiment in all cases: log2 ratio of Biotin-Ahx-Ub-VS probe labelling (fragment/DMSO); higher = less target engagement (more negative = stronger competition), active = hit call of the paper (q ≤ 0.05, log2 ratio ≤ -1)
Holding throughout (conditions): compound concentration: 200 uM; treatment time: 3 h

Experiment [1] addresses T1, OTUD6B (UniProt Q8N6M0).
T1 sequence (whole entry): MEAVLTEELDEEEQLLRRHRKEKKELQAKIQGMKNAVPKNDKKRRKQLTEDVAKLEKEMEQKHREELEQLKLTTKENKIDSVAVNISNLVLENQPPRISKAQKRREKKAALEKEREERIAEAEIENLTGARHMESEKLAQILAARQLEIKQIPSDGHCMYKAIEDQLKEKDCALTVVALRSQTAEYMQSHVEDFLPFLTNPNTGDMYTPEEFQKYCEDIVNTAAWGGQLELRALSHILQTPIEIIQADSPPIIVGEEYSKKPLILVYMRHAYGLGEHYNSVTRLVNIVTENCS
Put shortly: (§1)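 Using Biotin-Ahx-Ub-VS at 0.5 µM final for 1 h, DUBs were labelled in HEK293T lysate (495 µg per sample) that had first been treated in triplicate with fragment at 200 µM or vehicle for 3 h. NeutrAvidin enrichment, LysC and trypsin digestion and diaPASEF LC-MS/MS followed. Spectronaut label-free quantities were global-median-normalised. Values are average log2 fragment/vehicle ratios by unpaired t-test, using proteins with ≥2 unique peptides.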

In experiment [2] the target is T2, OTUD7B (UniProt Q6GQQ9).
T2 sequence (whole entry): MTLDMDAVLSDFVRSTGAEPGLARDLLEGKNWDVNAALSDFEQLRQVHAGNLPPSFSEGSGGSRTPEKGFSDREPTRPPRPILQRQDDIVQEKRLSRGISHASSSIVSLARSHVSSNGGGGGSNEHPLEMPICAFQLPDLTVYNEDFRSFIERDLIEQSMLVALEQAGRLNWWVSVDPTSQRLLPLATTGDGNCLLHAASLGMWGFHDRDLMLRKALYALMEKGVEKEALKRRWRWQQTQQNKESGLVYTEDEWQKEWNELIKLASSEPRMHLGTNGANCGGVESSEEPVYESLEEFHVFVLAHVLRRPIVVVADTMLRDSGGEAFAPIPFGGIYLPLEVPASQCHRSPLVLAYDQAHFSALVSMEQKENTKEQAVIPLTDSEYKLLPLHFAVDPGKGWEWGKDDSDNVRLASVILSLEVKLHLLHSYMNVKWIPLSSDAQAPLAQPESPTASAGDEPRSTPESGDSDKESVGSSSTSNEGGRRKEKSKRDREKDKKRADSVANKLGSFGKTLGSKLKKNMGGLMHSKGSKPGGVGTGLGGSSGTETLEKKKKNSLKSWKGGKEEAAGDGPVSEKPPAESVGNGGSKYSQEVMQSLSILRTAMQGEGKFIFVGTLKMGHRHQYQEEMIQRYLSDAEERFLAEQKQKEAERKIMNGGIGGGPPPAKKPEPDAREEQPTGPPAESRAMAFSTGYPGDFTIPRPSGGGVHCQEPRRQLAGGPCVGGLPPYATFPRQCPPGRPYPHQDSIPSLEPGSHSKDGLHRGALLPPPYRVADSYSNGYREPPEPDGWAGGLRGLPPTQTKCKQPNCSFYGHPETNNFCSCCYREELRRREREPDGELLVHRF
A digest of the protocol:
as §1

Experiment [3] concerns the target PRPF8 (UniProt Q6P2Q9). A digest of the protocol: as §1
The target in experiment [4] is T3, PSMD7 (UniProt P51665).
T3 sequence (whole entry): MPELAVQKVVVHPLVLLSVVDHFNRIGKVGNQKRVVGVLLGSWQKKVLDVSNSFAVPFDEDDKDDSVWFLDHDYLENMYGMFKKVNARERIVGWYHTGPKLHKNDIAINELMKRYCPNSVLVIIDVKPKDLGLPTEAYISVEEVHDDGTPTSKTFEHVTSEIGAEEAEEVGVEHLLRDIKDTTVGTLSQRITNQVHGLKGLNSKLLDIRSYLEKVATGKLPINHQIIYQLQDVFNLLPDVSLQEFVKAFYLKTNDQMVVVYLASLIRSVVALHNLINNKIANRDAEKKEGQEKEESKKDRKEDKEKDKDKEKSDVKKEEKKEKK
Put shortly: as §1

Experiment [5] deals with UCHL1 (UniProt P09936). Put shortly: as §1
UCHL1, sequence (P09936 whole entry, looked up): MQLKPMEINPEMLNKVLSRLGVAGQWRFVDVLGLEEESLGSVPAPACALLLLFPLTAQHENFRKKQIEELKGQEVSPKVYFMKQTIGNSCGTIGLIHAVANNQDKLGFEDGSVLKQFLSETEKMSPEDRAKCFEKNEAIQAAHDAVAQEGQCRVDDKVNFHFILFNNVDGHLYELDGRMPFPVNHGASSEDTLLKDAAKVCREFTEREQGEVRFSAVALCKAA
For experiment [6], the target named is T4, UCHL3 (UniProt P15374).
T4 sequence (whole entry): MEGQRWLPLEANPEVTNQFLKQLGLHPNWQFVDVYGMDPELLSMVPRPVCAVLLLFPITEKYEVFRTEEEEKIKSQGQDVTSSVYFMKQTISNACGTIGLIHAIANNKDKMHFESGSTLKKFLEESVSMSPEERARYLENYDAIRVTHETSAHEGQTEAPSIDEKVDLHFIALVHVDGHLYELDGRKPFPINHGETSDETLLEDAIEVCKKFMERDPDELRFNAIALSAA
A digest of the protocol:
as §1

In experiment [7] the target is T5, UCHL5 (UniProt Q9Y5K5).
T5 sequence (whole entry): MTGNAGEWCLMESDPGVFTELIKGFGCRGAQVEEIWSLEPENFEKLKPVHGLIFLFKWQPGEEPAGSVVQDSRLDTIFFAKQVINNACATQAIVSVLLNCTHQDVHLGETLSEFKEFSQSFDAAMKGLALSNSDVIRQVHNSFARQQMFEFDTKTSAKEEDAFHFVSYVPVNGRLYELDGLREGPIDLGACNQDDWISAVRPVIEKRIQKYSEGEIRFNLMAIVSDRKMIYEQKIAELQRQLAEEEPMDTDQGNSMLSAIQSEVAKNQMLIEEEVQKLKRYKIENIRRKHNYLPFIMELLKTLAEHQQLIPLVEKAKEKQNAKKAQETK
Put shortly: as §1

Experiment [8] concerns the target USP10 (UniProt Q14694). A digest of the protocol: as §1
The target of experiment [9] is T6, USP15 (UniProt Q9Y4E8).
T6 sequence (whole entry): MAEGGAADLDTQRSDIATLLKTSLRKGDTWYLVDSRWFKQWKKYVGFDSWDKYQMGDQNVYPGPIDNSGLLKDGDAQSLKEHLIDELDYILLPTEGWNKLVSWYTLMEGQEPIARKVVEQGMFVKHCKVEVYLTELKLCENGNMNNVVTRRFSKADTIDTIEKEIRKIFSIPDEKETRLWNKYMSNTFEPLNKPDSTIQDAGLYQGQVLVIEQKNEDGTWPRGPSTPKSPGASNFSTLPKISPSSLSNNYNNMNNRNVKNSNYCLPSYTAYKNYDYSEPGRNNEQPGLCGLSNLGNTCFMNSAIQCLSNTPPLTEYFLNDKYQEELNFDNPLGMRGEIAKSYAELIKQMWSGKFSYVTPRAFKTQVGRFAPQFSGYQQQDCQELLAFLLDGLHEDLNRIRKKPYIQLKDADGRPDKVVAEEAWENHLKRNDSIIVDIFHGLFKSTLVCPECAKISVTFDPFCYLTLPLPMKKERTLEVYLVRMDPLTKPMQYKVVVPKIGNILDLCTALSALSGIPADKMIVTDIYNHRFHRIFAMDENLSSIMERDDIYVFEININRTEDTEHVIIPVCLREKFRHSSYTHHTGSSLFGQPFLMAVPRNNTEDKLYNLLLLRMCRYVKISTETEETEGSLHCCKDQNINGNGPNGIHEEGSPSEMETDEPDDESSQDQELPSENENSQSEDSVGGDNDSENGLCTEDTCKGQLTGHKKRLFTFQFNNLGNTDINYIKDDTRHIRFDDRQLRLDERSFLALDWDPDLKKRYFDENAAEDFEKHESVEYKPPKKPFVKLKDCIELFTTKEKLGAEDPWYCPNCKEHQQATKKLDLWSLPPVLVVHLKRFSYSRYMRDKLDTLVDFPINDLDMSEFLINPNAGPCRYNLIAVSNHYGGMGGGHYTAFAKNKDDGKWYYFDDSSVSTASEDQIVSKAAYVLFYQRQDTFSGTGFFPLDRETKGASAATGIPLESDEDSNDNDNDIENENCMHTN
Put shortly:
as §1

Values without a mark were called inactive.

USP10, sequence (Q14694 whole entry): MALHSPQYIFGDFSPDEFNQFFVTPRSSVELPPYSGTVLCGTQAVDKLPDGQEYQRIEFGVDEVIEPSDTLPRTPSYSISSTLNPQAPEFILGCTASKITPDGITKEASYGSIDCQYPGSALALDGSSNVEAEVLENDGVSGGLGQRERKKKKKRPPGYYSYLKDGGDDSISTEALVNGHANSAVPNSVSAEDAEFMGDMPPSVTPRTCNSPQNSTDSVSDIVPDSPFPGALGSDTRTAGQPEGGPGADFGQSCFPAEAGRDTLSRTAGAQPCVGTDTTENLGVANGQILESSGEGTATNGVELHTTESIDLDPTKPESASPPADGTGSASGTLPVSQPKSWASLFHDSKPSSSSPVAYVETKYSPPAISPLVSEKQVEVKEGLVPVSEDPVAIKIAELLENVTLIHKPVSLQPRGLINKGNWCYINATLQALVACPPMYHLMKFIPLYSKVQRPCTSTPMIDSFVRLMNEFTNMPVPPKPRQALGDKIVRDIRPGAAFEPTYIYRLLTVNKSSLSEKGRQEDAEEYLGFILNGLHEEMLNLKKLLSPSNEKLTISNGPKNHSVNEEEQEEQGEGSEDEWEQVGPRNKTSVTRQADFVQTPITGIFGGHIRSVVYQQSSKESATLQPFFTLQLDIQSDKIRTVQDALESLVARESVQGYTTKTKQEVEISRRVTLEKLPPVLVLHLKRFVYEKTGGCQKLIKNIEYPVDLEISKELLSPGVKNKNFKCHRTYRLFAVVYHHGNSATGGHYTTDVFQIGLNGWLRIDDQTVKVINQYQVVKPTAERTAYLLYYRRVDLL

On to `O=C(CCl)NCc1ccc2c(c1)OCO2`, for which the “log2 ratio of Biotin-Ahx-Ub-VS probe labelling” value in [1] is 0.00826; in experiment [2], -0.843; in experiment [3], -0.215; in experiment [4], -0.228; in experiment [5] it was -1.36 (active); in experiment [6], -0.0636. Moreover, the “log2 ratio of Biotin-Ahx-Ub-VS probe labelling” value in experiment [7] is -0.325; in [8], -0.00649; in experiment [9], -0.0739.

These data come from the supplement of paper PMC11732987, “Enantioselective OTUD7B fragment discovery through chemoproteomics screening and high-throughput optimisation” (Communications Chemistry, 2025).
